“And” between values parts separate entries of the source, which are not always exact repeats. Identical values can stand only once. For part of these data: Results with a measured potency or affinity are listed apart. The source made the active and inactive calls.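 The calls were made as follows, unless noted: active = GFP response above 150% of the DMSO level; inconclusive = fewer than 70 events counted for a yeast strain; inactive = the rest.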
Assays:
[1] = biological target: Cell division control protein 42 homolog (Homo sapiens) (UniProt P60953); test: activated mutant Cdc42 GTP-binding inhibitors, dose response, biochemical, multiplex bead flow cytometry, Bodipy-FL-GTP (AID 1333;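 active = fitted half-maximal concentration within the tested dose range, moderate curve steepness, a statistically real signal drop, and little compound fluorescence or tag-binding interference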)
[2] = biological target: Cell division control protein 42 homolog (Homo sapiens) (UniProt P60953); test: wildtype Cdc42 GTP-binding inhibitors, dose response, biochemical, multiplex bead flow cytometry, Bodipy-FL-GTP (AID 1334;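 active = fitted half-maximal concentration within the tested range, moderate curve steepness, significant signal drop, and little compound fluorescence or bead-linkage interference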); settings: bead-based flow cytometry, Bodipy-FL-GTP binding to GST-Cdc42; at 100 µM (top of the series) unless noted
[3] = biological target: GTPase HRas (Homo sapiens) (UniProt P01112); test: inhibitors of GTP binding to wildtype Ras, dose response, biochemical, multiplex bead flow cytometry (AID 1335;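 active = fitted half-maximal concentration within 10 nM to 100 µM, steepness 0.5 to 2, significant signal drop, low assay interference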); settings: bead-based flow cytometry, Bodipy-GTP binding to GST-Ras; at 100 µM (top of the series) unless noted
[4] = tested on: Ras-related protein Rab-7a (dog), GTP binding; test: Rab7 GTP binding inhibitors, potency, dose response, biochemical, wildtype, multiplex bead flow cytometry (AID 1336; call rule not given here)
[5] = biological target: Ras-related C3 botulinum toxin substrate 1 (Homo sapiens) (UniProt P63000); test: wildtype Rac1 GTP binding inhibitors, dose response, biochemical, multiplex bead flow cytometry (AID 1340;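 active = dose curve with midpoint inside tested range, moderate steepness, plateau gap beyond fit error, low compound glow and bead-link interference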); settings: GST-Rac1 beads, Bodipy-FL-GTP binding; at 100 µM (top of the series) unless noted
[6] = biological target: GTPase HRas (Homo sapiens) (UniProt P01112); test: activated Ras mutant GTP binding inhibitors, dose response, biochemical, multiplex bead flow cytometry (AID 1341;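 active = dose-response curve with midpoint inside the tested range, moderate steepness, significant amplitude and little compound fluorescence or bead-attachment interference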;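 also: GST-tagged constitutively activated Ras mutant immobilized on beads and multiplexed with other GTPases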)
[7] = RPL19A-GFP modulators, yeast TOR pathway, confirmation, cell-based, S. cerevisiae, flow cytometry, cherry picks, mother/daughter gates (AID 2270;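 active = GFP response below 50% of the DMSO control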); settings: S. cerevisiae RPL19A-GFP strain, 3 h, at 10 µM, stronger effect = lower value, 100 = same GFP as DMSO wells
[8] = LAP4-GFP expression modulators in yeast, confirmation, cell-based, cherry picks, flow cytometry, mother/daughter gates (AID 2271;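 active = GFP response above 150% of the DMSO control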;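 also: ratio of sample to DMSO plate mean so 100% equals DMSO level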); settings: S. cerevisiae LAP4-GFP strain, 3 h, at 10 µM, stronger effect = higher value, 100 means same as DMSO control
[9] = modulators of MEP2-GFP levels in yeast, confirmation, S. cerevisiae, flow cytometry GFP, cherry picks (AID 2272;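 active = GFP response above 150% of the DMSO control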;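 also: ratio of well signal to plate DMSO mean so 100% equals DMSO level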); settings: S. cerevisiae MEP2-GFP strain, 3 h, at 10 µM, stronger effect = higher value
[10] = AGP1-GFP expression modulators, hit retest, confirmation, cell-based, flow cytometry, S. cerevisiae, cherry picks (AID 2273);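 also: median GFP channel fluorescence over the whole cell population gate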; settings: S. cerevisiae AGP1-GFP strain, 3 h, at 10 µM
[11] = modulators of CIT2-GFP expression in yeast, confirmation, S. cerevisiae, GFP fusion, cherry picks, mother/daughter gates (AID 2274); settings: S. cerevisiae CIT2-GFP strain, flow cytometry, 3 h, at 10 µM, stronger effect = higher value
[12] = measured here: daughter cell gate
[13] = measured here: mother cell gate
[14] = measured here: daughter cell gate response
[15] = measured here: mother cell gate response

GTPase HRas (Homo sapiens), sequence (P01112 whole entry, looked up): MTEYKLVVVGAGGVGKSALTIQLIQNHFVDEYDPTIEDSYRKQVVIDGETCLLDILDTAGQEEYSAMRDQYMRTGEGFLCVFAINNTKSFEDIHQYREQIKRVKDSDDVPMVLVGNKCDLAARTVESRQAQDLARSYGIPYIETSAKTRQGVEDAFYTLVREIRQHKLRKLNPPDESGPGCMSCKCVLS
Cell division control protein 42 homolog (Homo sapiens), sequence (P60953 whole entry, looked up): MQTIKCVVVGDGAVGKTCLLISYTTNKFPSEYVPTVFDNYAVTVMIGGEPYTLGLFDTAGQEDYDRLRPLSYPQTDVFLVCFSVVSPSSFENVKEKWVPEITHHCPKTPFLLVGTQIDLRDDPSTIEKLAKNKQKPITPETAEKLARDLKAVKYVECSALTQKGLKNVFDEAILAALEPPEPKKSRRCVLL

Compound | outcome [1] | fluorescence, percent of control (lower = inhibition) [2] | GTP binding, percent of control [3] | outcome [4] | GTP binding signal, raw median fluorescence (lower = inhibition) (MCF (arbitrary fluorescence units)) [5] | outcome [6] | GFP response vs DMSO [7] | GFP response vs DMSO [7, 12] | GFP response vs DMSO [7, 13] | GFP response relative to DMSO [8] | GFP response relative to DMSO [8, 14] | GFP response relative to DMSO [8, 15] | GFP response vs DMSO [9] | GFP response, % of DMSO [10] | GFP response, % of DMSO [11] | GFP response, % of DMSO [11, 12] | GFP response, % of DMSO [11, 13]
O=C(C#Cc1ccccc1)c1cccc([N+](=O)[O-])c1 | inactive | 50.9% and 49.2% | 170% and 92.3% | inactive | 92.8 | inactive | 92.5% (inactive) | 95.9% | 85.9% | 182% (active) | 166% | 183% | 121% (inactive) | 112% (inactive) | 105% (inactive) | 110% | 97.3%
COC(=O)n1c(=S)oc2cc(Cl)ccc21 | inactive | 58.3% | 154% | inactive | 170 | inactive | 106% (inactive) | 93.9% | 94.5% | 126% (inactive) | 105% | 110% | 141% (inactive) | 111% (inactive) | 121% (inactive) | 98.3% | 100%
COc1cccc2sc(Nc3nc(-c4ccccn4)cs3)nc12 | inactive | 34.8% | 80.4% | inactive | 194 | inactive | 107% (inactive) | 99.5% | 96.6% | 254% (active) | 201% | 240% | 124% (inactive) | 104% (inactive) | 96.5% (inactive) | 99.7% | 88%
Oc1ccc2ccccc2c1/C=N/Nc1nnc(-c2ncc[nH]2)c2ccccc12 | inactive | 44% | 59.7% | inactive | 138 | inactive | 108% (inactive) | 91.9% | 108% | 123% (inactive) | 119% | 128% | 137% (inactive) | 95.9% (inactive) | 162% (active) | 114% | 205%
CS(=O)(=O)N1N=C(c2ccccc2)CC1c1ccc2c(c1)OCO2 (stereo not drawn) | inactive | 112% | 120% | inactive | 247 | inactive | 136% (inactive) | 137% | 135% | 449% (active) | 466% | 439% | 1140% (active) | 204% (active) | 436% (active) | 437% | 413%
O=C1c2ccccc2-c2onc3ccc(Oc4ccccc4)c1c23 | inactive | 27.9% | 46.3% | inactive | 183 | inactive | 86.5% (inactive) | 86.6% | 85.9% | 147% (inactive) | 136% | 150% | 113% (inactive) | 84.3% (inactive) | 95.2% (inactive) | 94.8% | 94.4%
CCOc1ccc(CCNc2ccc3nnc(-c4ccccc4)n3n2)cc1OCC | inactive | 40.9% | 54.2% | inactive | 141 | inactive | – | – | – | – | – | – | – | – | – | – | –

Reference: PubChem BioAssay
